Consider 20 molecules from PubChem BioAssay.

Assay [1] is described as follows: antimalarial activity against Dd2 strain (AID 2302;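 active = growth inhibition above 50% at the single 2 µM test dose, taken to imply half-maximal potency below 2 µM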;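 note: 0% = DMSO untreated growth and 100% = chloroquine plus artemisinin killed control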). The following applies: P. falciparum Dd2 in RBCs, LDH growth readout, 72 h; at 2 µM; hits give high values.
Assay [2] is described as follows: human hepatoma cell viability loss – ATP luminescence, cytotoxicity control for P. falciparum antimalarial project, primary screen (AID 2303;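 active = inhibition above 50%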;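 note: 0% = DMSO wells and 100% = digitonin-killed cells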). To be noted: HepG2 viability, 24-48 h, at 10 µM, hits give high values.
Assay [3] has as its target L-lactate dehydrogenase (Plasmodium falciparum (isolate CDC / Honduras)) (UniProt Q27743). The assay can be described thus: PfLDH activity inhibition – cell lysate, 3D7 strain, counter-screen for P. falciparum growth inhibition project (AID 2304).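 Note: 0% = vehicle and 100% = reference inhibitor.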 The following applies: P. falciparum 3D7 crude extract, LDH APAD/NBT absorbance; at 2 µM; hits give high values.
Assay [4] can be described thus: inhibition of 3D7 malaria parasite growth – strain 3D7 (AID 2306).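 Note: 0% = DMSO wells and 100% = chloroquine plus artemisinin control wells.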 To be noted: P. falciparum 3D7 erythrocytic growth, LDH absorbance, 72 h; at 2 µM; hits give high values.
For assay [5], the target named is Calcium-dependent protein kinase 1 (Plasmodium falciparum (isolate 3D7)) (UniProt P62344). In words: PfCDPK1 kinase inhibitors, biochemical, TCAMS library (AID 1159585; cut-off not given, nearly all actives have IC50 up to about 0.98 µM;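 note: inhibitors leave more ATP so luminescence rises with inhibition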). To be noted: recombinant PfCDPK1, Kinase-Glo ATP depletion luminescence. Background: Kinase-Glo measures the ATP left after a reaction by luminescence.
The target in assay [6] is Plasmodium falciparum protein kinase 6 (PK6, PF3D7_1337100) (UniProt Q8IDW1). In words: PfPK6 kinase inhibitors, biochemical, TCAMS library (AID 1159586). The following applies: recombinant PfPK6, Kinase-Glo ATP depletion luminescence.
Assay [7] addresses Protein kinase 7 (PK7), Plasmodium falciparum 3D7 (PF3D7_0213400) (UniProt Q7YTF7). The assay can be described thus: inhibition of Plasmodium PK7 catalytic activity – biochemical, TCAMS antimalarial set, Kinase-Glo luminescence (AID 1159587). To be noted: recombinant PfPK7, Kinase-Glo ATP depletion luminescence.
For assay [8], the target named is Calcium-dependent protein kinase 4 (Plasmodium falciparum (isolate 3D7)) (UniProt Q8IBS5). In words: PfCDPK4 kinase inhibitors, biochemical, TCAMS library (AID 1159588; cut-off not given, nearly all actives have IC50 up to about 0.91 µM). To be noted: recombinant PfCDPK4, Kinase-Glo ATP depletion luminescence.

Values without a mark were called inactive. For some of these results: Measured potencies and affinities stand elsewhere. Activity calls are given as the source filed them. Unless noted, the rule behind the calls is not given here.

Chain of Protein kinase 7 (PK7), Plasmodium falciparum 3D7 (PF3D7_0213400) (Q7YTF7 1-343): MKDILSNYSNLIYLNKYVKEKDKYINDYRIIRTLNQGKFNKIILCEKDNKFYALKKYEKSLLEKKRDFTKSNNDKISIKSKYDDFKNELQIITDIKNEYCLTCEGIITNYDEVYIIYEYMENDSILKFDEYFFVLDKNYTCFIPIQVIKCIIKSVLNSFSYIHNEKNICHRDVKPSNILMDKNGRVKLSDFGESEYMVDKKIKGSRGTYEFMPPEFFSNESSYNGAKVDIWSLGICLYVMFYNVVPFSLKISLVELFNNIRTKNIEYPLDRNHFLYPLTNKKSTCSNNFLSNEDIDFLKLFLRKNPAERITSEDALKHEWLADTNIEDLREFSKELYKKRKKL
Chain of Plasmodium falciparum protein kinase 6 (PK6, PF3D7_1337100) (Q8IDW1 1-305): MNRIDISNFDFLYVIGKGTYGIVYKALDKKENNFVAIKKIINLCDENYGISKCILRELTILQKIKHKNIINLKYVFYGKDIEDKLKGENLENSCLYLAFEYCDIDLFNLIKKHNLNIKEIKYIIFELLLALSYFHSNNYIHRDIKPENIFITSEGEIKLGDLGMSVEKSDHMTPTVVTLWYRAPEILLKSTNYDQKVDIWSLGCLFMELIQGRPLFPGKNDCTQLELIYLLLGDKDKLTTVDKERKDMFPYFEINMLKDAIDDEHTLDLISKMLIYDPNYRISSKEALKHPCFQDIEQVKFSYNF
Chain of L-lactate dehydrogenase (Plasmodium falciparum (isolate CDC / Honduras)) (Q27743 whole entry, looked up): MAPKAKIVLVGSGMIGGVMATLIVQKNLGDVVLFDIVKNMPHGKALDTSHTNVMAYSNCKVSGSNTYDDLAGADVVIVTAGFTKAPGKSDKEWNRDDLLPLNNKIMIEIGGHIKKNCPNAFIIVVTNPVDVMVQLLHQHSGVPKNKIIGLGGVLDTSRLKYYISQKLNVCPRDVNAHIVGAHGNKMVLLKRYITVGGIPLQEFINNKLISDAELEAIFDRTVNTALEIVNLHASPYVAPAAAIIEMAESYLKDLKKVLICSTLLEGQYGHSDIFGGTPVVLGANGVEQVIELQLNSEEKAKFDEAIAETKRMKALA
Chain of Calcium-dependent protein kinase 1 (Plasmodium falciparum (isolate 3D7)) (P62344 whole entry, looked up): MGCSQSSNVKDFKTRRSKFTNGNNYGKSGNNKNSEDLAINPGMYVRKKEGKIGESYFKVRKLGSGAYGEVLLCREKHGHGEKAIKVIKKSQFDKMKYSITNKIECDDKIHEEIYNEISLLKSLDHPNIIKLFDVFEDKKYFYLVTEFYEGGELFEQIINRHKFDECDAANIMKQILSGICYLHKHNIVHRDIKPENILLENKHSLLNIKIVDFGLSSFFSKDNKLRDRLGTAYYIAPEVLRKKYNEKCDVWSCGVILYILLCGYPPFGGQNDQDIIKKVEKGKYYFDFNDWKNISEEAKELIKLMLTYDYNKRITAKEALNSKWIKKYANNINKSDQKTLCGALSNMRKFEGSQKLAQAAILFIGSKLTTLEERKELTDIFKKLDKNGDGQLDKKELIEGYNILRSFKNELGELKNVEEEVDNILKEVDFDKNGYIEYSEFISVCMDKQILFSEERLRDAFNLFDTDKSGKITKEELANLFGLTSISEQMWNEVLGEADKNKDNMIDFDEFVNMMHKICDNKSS
Chain of Calcium-dependent protein kinase 4 (Plasmodium falciparum (isolate 3D7)) (Q8IBS5 whole entry, looked up): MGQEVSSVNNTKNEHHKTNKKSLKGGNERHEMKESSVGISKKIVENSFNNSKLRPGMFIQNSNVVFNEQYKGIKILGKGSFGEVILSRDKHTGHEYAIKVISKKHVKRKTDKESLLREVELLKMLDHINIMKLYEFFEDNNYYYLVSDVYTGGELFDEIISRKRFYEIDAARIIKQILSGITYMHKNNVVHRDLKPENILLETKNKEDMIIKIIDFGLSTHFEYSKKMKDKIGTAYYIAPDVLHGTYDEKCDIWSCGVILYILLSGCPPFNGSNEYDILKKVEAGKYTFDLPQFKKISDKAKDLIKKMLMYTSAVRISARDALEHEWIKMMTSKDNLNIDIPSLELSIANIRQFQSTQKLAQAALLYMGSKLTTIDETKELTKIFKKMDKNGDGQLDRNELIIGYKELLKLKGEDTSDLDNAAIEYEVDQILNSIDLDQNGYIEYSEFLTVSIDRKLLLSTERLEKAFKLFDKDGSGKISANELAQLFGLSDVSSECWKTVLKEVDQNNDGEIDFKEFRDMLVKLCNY

In general, inhibition refers to the change of the read-out against control, counted positive when it falls. Take `O=C(NCC1CCCCC1)c1cc(=O)c2ccccc2o1`: the growth inhibition in assay [1] was 77% (active); in assay [4], 98% (active). In addition, the inhibition in assay [2] is -1%; in assay [3], -2%. The result in assay [5], in assay [6], in assay [7] and in assay [8] was inactive.
With `CN1CCC(Oc2cc(NC(=O)Nc3ccc(-c4ccncc4)c(C(F)(F)F)c3)ccc2Cl)CC1`, the figures for the growth inhibition in assay [1] and in assay [4] were 92% (active) and 100% (active), respectively. Moreover, the inhibition in assay [2] is 30%; in assay [3], -1%. Further, the result in assay [5], in assay [6], in assay [7] and in assay [8] was inactive.
Take `COC(=O)c1ccc2nc(-c3ccc(C(=O)NCc4ccc(Cl)c(Cl)c4)cc3)[nH]c2c1`: the growth inhibition in assay [1] is 3%; in assay [4] it was 95% (active). The inhibition is 1% in assay [2] and -2% in assay [3]. Further, the result in assay [5], in assay [6], in assay [7] and in assay [8] was inactive.
Take `COc1cc2c(cc1COc1ccccc1)CCN1Cc3cc(OC)c(OC)cc3CC21` (stereo not given): the growth inhibition in assay [1] was 84% (active); in assay [4] it was 99% (active). Also, the inhibition was -1% in assay [2] and 2% in assay [3]. For the same molecule, the result in assay [5], in assay [6], in assay [7] and in assay [8] was inactive.
In the case of `Cc1cc(CNCCCCCCNCc2cccc([N+](=O)[O-])c2)ccc1O`, the growth inhibition was -1% in assay [1] and 90% (active) in assay [4]. Besides, the inhibition in assay [2] was 13%; in assay [3], -8%. Besides, the outcome in assay [5], in assay [6], in assay [7] and in assay [8] was inactive.
As for `CC(C)n1ncc2c(C(=O)N3CCCCCC3)cc(-c3ccccc3)nc21`, the results for the growth inhibition in assay [1] and in assay [4] were 42% and 97% (active), respectively. In addition, the inhibition was -12% in assay [2] and 2% in assay [3]. Also, the result in assay [5], in assay [6], in assay [7] and in assay [8] was inactive.
Regarding `Cc1ccc(F)cc1S(=O)(=O)Nc1ccc(CCN2CCC(N3CCCCC3)CC2)cc1`, the growth inhibition in assay [1] is 15%; in assay [4] it was 99% (active). The inhibition in assay [2] is 25%; in assay [3] it was -3%. Also, the outcome in assay [5], in assay [6], in assay [7] and in assay [8] was inactive.
For `C=CCN1C(=O)C(=Cc2cc(Br)ccc2O)SC1=Nc1ccccc1`, the growth inhibition in assay [1] was 55% (active); in assay [4], 96% (active). For the same molecule, the inhibition in assay [2] and in assay [3] was -4% throughout. The outcome in assay [5], in assay [6], in assay [7] and in assay [8] was inactive.
Consider `NCC1CCCN1Cc1ccc(-c2cccc(-c3nc4ccc(F)cc4[nH]3)c2)cc1` (stereo not given), for which the growth inhibition was 31% in assay [1] and 100% (active) in assay [4]. The inhibition in assay [2] is 38%; in assay [3] it was 4%. For the same molecule, the outcome in assay [5], in assay [6], in assay [7] and in assay [8] was inactive.
On to `CC(C)CNCc1ccc(-c2cccc(CNc3ccc4ncccc4c3)c2)cc1`, for which the growth inhibition in assay [1] is 31%; in assay [4], 96% (active). The inhibition is 29% in assay [2] and -2% in assay [3]. Further, the outcome in assay [5], in assay [6], in assay [7] and in assay [8] was inactive.
As for `O=C(NCc1cccc(F)c1)Nc1ccc(-c2cccc(-c3nc4ccccc4[nH]3)c2)cc1`, the growth inhibition in assay [1] is 2%; in assay [4], 86% (active). The inhibition is 14% in assay [2] and 0% in assay [3]. Also, the result in assay [5], in assay [6], in assay [7] and in assay [8] was inactive.
Turning to `Clc1cccc(C=NNc2ccnc3ccccc23)c1`, the growth inhibition in assay [1] was 44%; in assay [4] it was 102% (active). The figures for the inhibition in assay [2] and in assay [3] were 5% and 4%, respectively. The outcome in assay [5], in assay [6], in assay [7] and in assay [8] was inactive.
As to `O=C(CSc1n[nH]c(=O)n1Cc1ccccc1)Nc1ccccc1-c1ccccc1`, the growth inhibition in assay [1] is 36%; in assay [4], 89% (active). In addition, the results for the inhibition in assay [2] and in assay [3] were -8% and 3%, respectively. Moreover, the result in assay [5], in assay [6], in assay [7] and in assay [8] was inactive.
As to `Cc1nc2ccc(NC(=O)Nc3ccnc4ccc(C(F)(F)F)cc34)cc2o1`, the figures for the growth inhibition in assay [1] and in assay [4] were 24% and 89% (active), respectively. Besides, the inhibition was 20% in assay [2] and -7% in assay [3]. Further, the outcome in assay [5], in assay [6], in assay [7] and in assay [8] was inactive.
Take `CC(C)(CNCc1cc(Cl)cc(Cl)c1)c1nc(-c2ccc(Cl)c(O)c2)c(-c2ccnc(N)n2)[nH]1`: the growth inhibition in assay [1] is 2%; in assay [4], 92% (active). In addition, the inhibition in assay [2] is 54% (active); in assay [3] it was -1%. Besides, the outcome in assay [5], in assay [6], in assay [7] and in assay [8] was inactive.
Turning to `Fc1ccc(NC(=S)NN=Cc2ccccn2)cc1`, the results for the growth inhibition in assay [1] and in assay [4] were 67% (active) and 95% (active), respectively. In addition, the inhibition is 56% (active) in assay [2] and -1% in assay [3]. Besides, the result in assay [5], in assay [6], in assay [7] and in assay [8] was inactive.
Take `COc1ccc(CNCc2ccsc2)cc1-c1ccc(OC)c(S(=O)(=O)NCCN2CCCC2)c1`: the figures for the growth inhibition in assay [1] and in assay [4] were 62% (active) and 97% (active), respectively. For the same molecule, the inhibition was 18% in assay [2] and 0% in assay [3]. Moreover, the outcome in assay [5], in assay [6], in assay [7] and in assay [8] was inactive.
For the molecule `CCCCc1ccc(NC(=O)Nc2ccc3c(c2)CCNCC3)cc1`, the results for the growth inhibition in assay [1] and in assay [4] were 43% and 95% (active), respectively. Also, the values for the inhibition in assay [2] and in assay [3] were 16% and 0%, respectively. Besides, the outcome in assay [5], in assay [6], in assay [7] and in assay [8] was inactive.
In the case of `N=c1n(Cc2ccccc2)c2ccccc2n1CC(O)c1ccc(Cl)c(Cl)c1` (stereo not given), the growth inhibition was 98% (active) in assay [1] and 95% (active) in assay [4]. Besides, the inhibition in assay [2] was 40%; in assay [3], 4%. In addition, the outcome in assay [5], in assay [6], in assay [7] and in assay [8] was inactive.
For the molecule `Oc1ccc(CCCNc2nc(NCc3cccc4ccccc34)nc(N3CCNCC3)n2)cc1`, the growth inhibition in assay [1] was 4%; in assay [4], 100% (active). The inhibition is 9% in assay [2] and -1% in assay [3]. For the same molecule, the result in assay [5], in assay [6], in assay [7] and in assay [8] was inactive.
